{"source": "ChEMBL document CHEMBL1156829", "note": "“And” between values parts separate entries of the source, which are not always exact repeats. Equal values may be shown once. In all, about 5,400 compounds were measured (“IFI”: median about 2, highest 2% from about 22 on). Many of the other results were omitted from the sample, so the highest values are more common in it than they were."}
{"experiment": "NOVARTIS: Inhibition Frequency Index (IFI) - the number of HTS assays where a compound showed > 50% inhibition/induction, expressed as a percentage of the number of assays in which the compound was tested.", "assay_type": "functional"}
{"molecule": "GNF-Pf-448, CHEMBL580641", "IFI": "30%"}
{"molecule": "GNF-Pf-2945, CHEMBL581676", "IFI": "1.82%"}
{"molecule": "GNF-Pf-1437, CHEMBL576411", "IFI": "14.3%"}
{"molecule": "CC(C)CNCc1cc(-c2ccc(F)cc2)ccc1O", "IFI": "0.98%"}
{"molecule": "CC[n+]1c(/C=C/N(C)c2ccccc2)n(-c2ccccc2)c2ccc(-c3nc4ccccc4s3)cc21", "IFI": "29.2%"}
{"molecule": "COc1ccc(/C=C(/C#N)C(=O)Nc2cccc3ccccc23)cc1", "IFI": "0%"}
{"molecule": "Cc1ccc(S(=O)(=O)NC(Cc2ccccc2)C(=O)N2CCC(C3CCN(C(=O)c4ccc([N+](=O)[O-])o4)CC3)CC2)cc1", "note": "(stereo unspecified)", "IFI": "7.69%"}
{"molecule": "CCCCN(CCCC)[P+](N(CCCC)CCCC)(N(CCCC)CCCC)N(CCCC)CCCC", "IFI": "27.3%"}
{"molecule": "COc1ccccc1NC1=CC(=NS(=O)(=O)c2ccccc2)c2ccccc2C1=O", "IFI": "21.4%"}
{"molecule": "CCN1/C(=C/c2sc3ccc(I)cc3[n+]2CC)C=Cc2ccccc21", "IFI": "15.4%"}
{"molecule": "COc1ccc(S(=O)(=O)N=C2C=C(Nc3ccccc3)C(=O)c3ccccc32)cc1", "IFI": "0%"}
{"molecule": "Cc1ccc(-c2cc(C(=O)OCC(=O)c3cccc([N+](=O)[O-])c3)c3cc(C)ccc3n2)cc1", "IFI": "0%"}
{"molecule": "CCCCCc1ccc(OCCOCC[n+]2ccccc2)c(CCCCC)c1", "IFI": "4.54%"}
{"molecule": "CCCCN(C)Cc1cc(-c2cccc(OC)n2)ccc1O", "IFI": "3.42%"}
{"molecule": "Cc1ccc2nc(-c3ccc(O)cc3)oc2c1", "IFI": "7.14%"}
{"molecule": "CN(C)c1cc[n+](CC(=O)c2ccc(Cl)cc2)cc1", "IFI": "0%"}
{"molecule": "CCN1C(=Cc2ccc3c4ccoc4ccc3[n+]2CC)C=Cc2c1ccc1occc21", "IFI": "28.6%"}
{"molecule": "O=C(NN=Cc1ccc(O)cc1O)c1ccncc1", "IFI": "2.73%"}
{"molecule": "Cc1ccc(NC(=O)C2CSC(c3cccc(F)c3)N2C(=O)c2ccc(C(C)(C)C)cc2)cc1C", "note": "(stereo unspecified)", "IFI": "4.25%"}
{"molecule": "CCN1/C(=C/C2=CC(=C/c3sc4ccccc4[n+]3CC)/CC(C)(C)C2)C=Cc2ccccc21", "IFI": "9.43%"}
{"molecule": "CCN1C(=Cc2sc3ccc(OC)cc3[n+]2CC)C=Cc2ccccc21", "IFI": "25%"}
{"molecule": "Clc1ccc(Nc2nc3nonc3nc2Nc2ccc(Cl)c(Cl)c2)cc1Cl", "IFI": "7.14%"}
{"molecule": "CC(=O)c1ccc2c3c(onc13)-c1ccccc1C2=O", "IFI": "0%"}
{"molecule": "Oc1ccc(C=NN=C(Nc2ccccn2)c2ccccn2)c(O)c1", "IFI": "23.1%"}
{"molecule": "Cc1ccc(S(=O)(=O)N=C2C=C(Sc3nnc[nH]3)C(=O)c3ccccc32)cc1", "IFI": "25%"}
{"molecule": "FC(F)(F)c1cccc(Nc2nc3nonc3nc2Nc2ccc(Cl)cc2)c1", "IFI": "22.7%"}
{"molecule": "CC(C)(C)NC(=O)C(c1cccs1)N(CCCN1CCOCC1)C(=O)c1ccc(-c2ccccc2)[nH]1", "note": "(stereo unspecified)", "IFI": "3.26%"}
{"molecule": "Cc1ccc(S(=O)(=O)Oc2ccc(C=NN=C(N)N)cc2)cc1", "IFI": "0%"}
{"molecule": "O=C(Nc1cccc(Cl)c1)c1cc2ccccc2cc1O", "IFI": "9.62%"}
{"molecule": "CC[C@@H](C(=O)[C@@H](C)C(O)[C@H](C)CCc1ccc(C)c(O)c1C(=O)O)C1O[C@](CC)(C2CC[C@](O)(CC)[C@H](C)O2)C[C@@H]1C", "note": "(stereo partly specified)", "IFI": "9.84%"}
{"molecule": "O=C1Cc2c([nH]c3ccc(OCc4ccccc4)cc23)C2CC=CCC12", "note": "(stereo unspecified)", "IFI": "0%"}
{"molecule": "COc1ccc(CCNc2nc(NCCC3CCCN3C)ncc2C(=O)NCc2ccccc2)cc1OC", "note": "(stereo unspecified)", "IFI": "1.92%"}
{"molecule": "CCN1/C(=C/c2sc3cc(OC)c(OC)cc3[n+]2CC)C=Cc2ccccc21", "IFI": "23.1%"}
{"molecule": "Cc1ccn2c(NC(C)(C)CC(C)(C)C)c(-c3ccccc3OC(=O)CCc3ccccc3)nc2c1", "IFI": "3.74%"}
{"molecule": "O=C(C1=C(O)C(=O)N(CCCn2ccnc2)C1c1ccccc1[N+](=O)[O-])c1ccccc1", "note": "(stereo unspecified)", "IFI": "0%"}
{"molecule": "N#CC(c1ccc(C(F)(F)F)cc1)c1ccc2c(C(F)(F)F)cc(C(F)(F)F)nc2n1", "note": "(stereo unspecified)", "IFI": "26.3%"}
{"molecule": "CC(C)(C)OCCN(CC(O)CN(Cc1ccccc1)C(=O)NC(c1ccccc1)c1ccccc1)S(=O)(=O)c1ccccc1", "note": "(stereo unspecified)", "IFI": "0.935%"}
{"molecule": "CCCN(C(=O)Nc1c(C(C)C)cccc1C(C)C)C(CC)c1nc2ccccc2c(=O)n1-c1cccc(C)c1", "note": "(stereo unspecified)", "IFI": "0.943%"}
{"molecule": "CC[n+]1ccccc1C=Cc1ccc(N(C)C)cc1", "IFI": "6.57% and 5.88%"}
{"molecule": "CN(C)c1ccc(-c2nc(-c3ccc(-c4[nH]c(-c5ccc(N(C)C)cc5)nc4-c4ccccc4)cc3)c(-c3ccccc3)[nH]2)cc1", "IFI": "12.5%"}
{"molecule": "COc1ccc(Nc2nc(NN=Cc3cccc([N+](=O)[O-])c3OC)nc(Nc3ccc([N+](=O)[O-])cc3)n2)cc1", "IFI": "6.49%"}
{"molecule": "CCN1C(=Cc2sc3ccc(Cl)cc3[n+]2CC)C=Cc2cc(OC)ccc21", "IFI": "15.4%"}
{"molecule": "COc1ccccc1CN1CCc2nc(-c3cnccn3)sc2C1", "IFI": "9.86%"}
{"molecule": "NCCC(=O)N1CC(c2ccccc2)c2ccccc2C1CN1CCCCC1", "note": "(stereo unspecified)", "IFI": "4.22%"}
{"molecule": "CCN(CC)c1scc(-c2ccc(Br)cc2)[s+]1", "IFI": "7.69%"}
{"molecule": "CC(/C=C/C(=O)NO)=C\\[C@@H](C)C(=O)c1ccc(N(C)C)cc1", "IFI": "22.6%"}
{"molecule": "COc1ccc2[nH]c(=O)c(CN(C(=S)Nc3ccccc3OC)C3CCCC3)cc2c1", "IFI": "2.17%"}
{"molecule": "COc1cc2nc(NCC3CCCO3)n3nc(-c4ccccc4)nc3c2cc1OC", "note": "(stereo unspecified)", "IFI": "2.27%"}
{"molecule": "COc1cccc2c1C(=O)c1c(O)c3c(c(O)c1C2=O)C[C@](O)(C(C)=O)C[C@@H]3O[C@H]1C[C@@H](N)[C@H](O)[C@H](C)O1", "IFI": "19.7%"}
{"molecule": "CCS/C(Cl)=C(/NC(=O)c1ccccc1)[P+](c1ccccc1)(c1ccccc1)c1ccccc1", "IFI": "3.57%"}
{"molecule": "CC(C)C[C@@H]1NC(=O)[C@@H](CC(C)C)NC(=O)[C@H](C(C)C)NC(=O)[C@H]2CSSC[C@@H](NC1=O)C(=O)N2", "IFI": "25.9%"}
{"molecule": "C1=C(c2ccc(CN3CCCCC3)cc2)N2CCN=C2c2ccccc21", "IFI": "2.98%"}
{"molecule": "CCN1C(=Cc2sc3cc(NC(C)=O)ccc3[n+]2CC)C=Cc2cc(C)ccc21", "IFI": "7.69%"}
{"molecule": "Cc1ccnc(Nc2nc(-c3ccccn3)cs2)c1", "IFI": "24.6%"}
{"molecule": "CC(C)(C)NC(=O)C(c1ccc(F)cc1)N(CCCN1CCOCC1)C(=O)c1ccc(-c2ccccc2)[nH]1", "note": "(stereo unspecified)", "IFI": "3.16%"}
{"molecule": "CCN(CC)S(=O)(=O)c1ccc(-c2csc(Nc3ccc(C)c(C)c3)n2)cc1", "IFI": "4.71%"}
{"molecule": "CCC(C)(C)c1ccc(Oc2ccc(NC(=O)c3ccc([N+](=O)[O-])o3)cc2)cc1", "IFI": "15.2%"}
{"molecule": "C=CCN1C=CC(=Cc2sc3ccccc3[n+]2C)c2ccccc21", "IFI": "17.6%"}
{"molecule": "O=C1c2ccccc2C(=O)c2c1ccc1nonc21", "IFI": "30.8%"}
{"molecule": "COc1ccc2cc(CNCCc3cccc(Cl)c3)c(N3CCC(=O)N(CCN(C)C)CC3)nc2c1", "IFI": "9.73%"}
{"molecule": "CCN1/C(=C\\c2sc3ccc(O)cc3[n+]2CC)C=Cc2ccccc21", "IFI": "23.1%"}
